# Test results: PubChem BioAssay
# Entries with a potency or affinity are not part of this list. Inconclusive results are not listed. Unmarked numbers belong to inactive results. Calls of active or inactive are those of the source.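 How the source made its calls, unless noted: active means a dose-response fit showing signal loss, with half-maximal concentration no higher than twice the top tested dose; inconclusive means flat fit between 30% and 70% signal loss, or poor fit; inactive means the rest.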
# How the values were obtained:
# [1] = HepG2 cell cytotoxicity, dose response, cytotoxicity control, cherry-picks, set 2 (AID 687002)
# [2] = HeLa cell cytotoxicity, dose response, cytotoxicity control, ATP luminescence, cherry-pick samples (AID 687004;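 active means a fitted half-maximal concentration no higher than twice the top valid tested dose, with signal falling as cells die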;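 further: 0% = neutral control median and -100% = staurosporine 10 µM control median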)
# [3] = inhibitors of PAX8-driven TPO luciferase reporter, dose response, RMG-I cells, cherry-pick (AID 687027;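 active means every replicate test run called active, with the signal dropping as expected and potency within twice the top valid dose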)
# [4] = cytotoxicity in PAX8-dependent RMG-1 cells, dose response, cell-based, cherry-pick (AID 687029;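 active means signal drop whose fitted half-maximal concentration is at most twice the top valid dose, in every test run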;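 further: cells exposed to compound for 96 hours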)
# [5] = cytotoxicity in IOSE-T80 ovarian epithelial cells, dose response, selectivity assay for PAX8 inhibitor project, cell-based, cherry-pick (AID 687032;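 active means fitted half-maximal concentration for viability loss no higher than twice the top valid dose, in every repeat run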;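 further: cells exposed to compound for 96 h before reading; 0% = neutral control wells and -100% = 2 µM mitoxantrone kill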)
# [6] = inhibitors of CMV-promoter luciferase reporter, dose response, counter-screen for Pax8 inhibitor project, cell-based, HEK293, luminescence, dry powder (AID 743020;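 active means signal-lowering compounds whose fitted half-maximal concentration is at or below twice the top tested dose in every run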;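 further: HEK293 cells stably expressing the CMV luciferase reporter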)
# [7] = non-specific cell cytotoxicity, dose response, cytotoxicity control for PAX8 inhibitor project, plate reader, dry powder samples (AID 743021; call rule not given here)
compound,measurement,setting,value
Cc1ccc(C(=O)NC(=S)Nc2ccc(N3CCOCC3)cc2)cc1,outcome,[1],inactive
same,outcome,[2],inactive
COc1ccccc1/C=N/NC(=S)NCc1ccco1,outcome,[1],inactive
same,outcome,[2],inactive
S=C(Nc1ccccc1)Nc1cc(Cl)ccc1Oc1ccccc1,outcome,[1],inactive
same,outcome,[2],inactive
Cc1ccccc1NC(=S)NC(=O)CCc1ccccc1,outcome,[1],inactive
same,outcome,[2],inactive
COc1ccccc1NC(=S)NCc1ccc(Cl)cc1,outcome,[1],inactive
same,outcome,[2],inactive
COC(=O)C1=C(C)N(Cc2ccccc2)C(=S)NC1c1ccc(Br)cc1 (stereo unspecified),outcome,[1],inactive
same,outcome,[2],inactive
COc1ccc(C(=O)NC(=S)Nc2ccccc2N2CCOCC2)cc1[N+](=O)[O-],outcome,[1],inactive
CO[C@@H]1CN(C)C(=O)c2ccc(NC(C)=O)cc2OC[C@@H](C)N(C(=O)Cc2cccnc2)C[C@H]1C,outcome,[1],inactive
same,outcome,[2],inactive
S=C(Nc1ccccc1Oc1ccccc1)Nc1cccc(Cl)c1Cl,outcome,[1],inactive
same,outcome,[2],inactive
S=C(NCCCc1ccccc1)Nc1ccccc1,outcome,[1],inactive
same,outcome,[2],inactive
O=C(NC(=S)Nc1ccccc1N1CCOCC1)c1cccc([N+](=O)[O-])c1,outcome,[1],inactive
same,outcome,[2],inactive
C[C@@H]1CN([C@H](C)CO)S(=O)(=O)c2ccc(C#Cc3ccccn3)cc2O[C@H]1CN(C)Cc1ccccc1,outcome,[1],inactive
same,outcome,[2],inactive
COC(=O)C1=C(C)N(CC(C)C)C(=S)NC1c1ccc(-c2ccccc2)cc1 (stereo unspecified),outcome,[1],inactive
COC(=O)C1=C(C)N(Cc2ccc(Br)cc2)C(=S)NC1c1ccc(OC)cc1 (stereo unspecified),outcome,[1],inactive
same,outcome,[2],inactive
COC(=O)C1=C(C)N(Cc2ccc(Cl)cc2)C(=S)NC1c1cccc(Cl)c1 (stereo unspecified),outcome,[1],inactive
COC(=O)C1=C(C)N(Cc2ccccc2)C(=S)NC1c1ccc(Cl)cc1 (stereo unspecified),outcome,[1],inactive
same,outcome,[2],inactive
Cc1cc(C(=O)NC(=S)Nc2ccccc2N2CCOCC2)ccc1[N+](=O)[O-],outcome,[1],inactive
same,outcome,[2],inactive
Fc1ccccc1NC(=S)NCCc1cccc(Cl)c1,outcome,[1],inactive
same,outcome,[2],inactive
COc1ccc(CNC(=S)NCc2ccc(OC(C)C)cc2)cc1,outcome,[1],inactive
same,outcome,[2],inactive
COc1ccc(C(=O)NC(=S)Nc2ccccc2N2CCCCC2)cc1[N+](=O)[O-],outcome,[1],inactive
same,outcome,[2],inactive
O=C(NC(=S)Nc1ccccc1N1CCCC1)c1ccccc1[N+](=O)[O-],outcome,[1],inactive
same,outcome,[2],inactive
COc1cc2c(C(=O)N(C)c3cc(Cl)ccc3OC)cn(C)c(=O)c2cc1OC,outcome,[1],inactive
same,outcome,[2],inactive
O=C(N[C@@H]1CC[C@@H](CCn2cc(-c3ccccc3)nn2)O[C@H]1CO)c1cnccn1,outcome,[1],inactive
same,outcome,[2],inactive
CCCOc1ccc(CNC(=S)NCc2ccc(OC(C)C)cc2)cc1,outcome,[1],inactive
same,outcome,[2],inactive
O=C(NC(=S)Nc1cc(Cl)ccc1N1CCOCC1)c1ccccc1[N+](=O)[O-],outcome,[1],inactive
same,outcome,[2],inactive
O=C(NC(=S)NCC1COc2ccccc2O1)c1ccc(Cl)cc1 (stereo unspecified),outcome,[1],inactive
same,outcome,[2],inactive
COc1ccccc1NC(=S)NCc1ccccc1Cl,outcome,[1],inactive
same,outcome,[2],inactive
COCC(=O)Nc1ccc2c(c1)C(=O)N(C)C[C@H](OC)[C@@H](C)CN(C(=O)c1ccccc1)[C@@H](C)CO2,outcome,[1],inactive
same,outcome,[2],inactive
C[C@@H]1CN([C@H](C)CO)C(=O)Cc2cc(NC(=O)NC3CCCCC3)ccc2O[C@@H]1CN(C)Cc1ccccc1,outcome,[1],inactive
same,outcome,[2],inactive
O=C(NC(=S)Nc1ccccc1N1CCCC1)c1ccc([N+](=O)[O-])cc1,outcome,[1],inactive
same,outcome,[2],inactive
O=C(NC(=S)Nc1ccc(Br)cc1)C1CCC1,outcome,[1],inactive
same,outcome,[2],inactive
Cc1ccc(C(=O)NC(=S)Nc2ccccc2N2CCCC2)cc1[N+](=O)[O-],outcome,[1],inactive
same,outcome,[2],inactive
COC(=O)C1=C(C)N(Cc2ccc(Cl)cc2)C(=S)NC1c1ccc(OC)cc1 (stereo unspecified),outcome,[1],inactive
same,outcome,[2],inactive
COC(=O)C1=C(C)N(CC(C)C)C(=S)NC1c1ccc(Cl)cc1 (stereo unspecified),outcome,[1],inactive
same,outcome,[2],inactive
CCN1C(=S)N[C@@H](c2ccccc2)C(C(=O)OC)=C1C,outcome,[1],inactive
same,outcome,[2],inactive
COC(=O)C1=C(C)N(Cc2ccc(Br)cc2)C(=S)NC1c1ccccc1 (stereo unspecified),outcome,[1],inactive
same,outcome,[2],inactive
COC(=O)C1=C(C)N(CC(C)C)C(=S)NC1c1cccc(F)c1 (stereo unspecified),outcome,[1],inactive
same,outcome,[2],inactive
COC(=O)C1=C(C)N(C)C(=S)NC1c1ccccc1 (stereo unspecified),outcome,[1],inactive
same,outcome,[2],inactive
COC(=O)C1=C(C)N(Cc2ccc(Br)cc2)C(=S)NC1c1cccc(Cl)c1 (stereo unspecified),outcome,[1],inactive
same,outcome,[2],inactive
COC(=O)C1=C(C)N(Cc2ccc(Cl)cc2)C(=S)NC1c1cccc(F)c1 (stereo unspecified),outcome,[1],inactive
same,outcome,[2],inactive
COC(=O)C1=C(C)N(Cc2ccccc2)C(=S)NC1c1cccc(OC)c1 (stereo unspecified),outcome,[1],inactive
same,outcome,[2],inactive
COC(=O)C1=C(C)N(Cc2ccc(F)cc2)C(=S)NC1c1cccc(Br)c1 (stereo unspecified),outcome,[1],inactive
same,outcome,[2],inactive
C[C@H]1CCCCO[C@@H](CN(C)Cc2ccncc2)[C@@H](C)CN([C@@H](C)CO)C(=O)c2cc(NC(=O)Nc3ccccc3)ccc2O1,outcome,[1],inactive
same,outcome,[2],inactive
COC(=O)C1=C(C)N(Cc2ccc(Cl)cc2)C(=S)NC1c1ccc(F)cc1 (stereo unspecified),outcome,[1],inactive
same,outcome,[2],inactive
CCc1ccc(C(=O)NC(=S)NCc2cccnc2)cc1,outcome,[1],inactive
same,outcome,[2],inactive
C[C@@H]1CN([C@H](C)CO)C(=O)c2cc(C3=CCCCC3)cnc2O[C@H]1CN(C)C(=O)Cc1cccnc1,outcome,[1],inactive
same,outcome,[2],inactive
O=C(NC(=S)Nc1ccccc1N1CCOCC1)c1ccc(Br)cc1,outcome,[1],inactive
same,outcome,[2],inactive
Cc1cc(C)c2nc(N3CCN(C(=O)c4cccs4)CC3)sc2c1,outcome,[1],inactive
same,outcome,[2],inactive
COc1cc(OC)c(N(C)C(=O)c2cn(C)c(=O)c3cc(OC)c(OC)cc23)cc1Cl,outcome,[1],inactive
same,outcome,[2],inactive
C[C@H](CO)N1C[C@H](C)[C@@H](CN(C)Cc2ccc(Oc3ccccc3)cc2)Oc2ccc(NS(=O)(=O)c3cn(C)cn3)cc2CC1=O,outcome,[1],inactive
same,outcome,[2],inactive
COc1ccc(CNC(=S)NCc2ccc(OC)cc2)cc1,outcome,[1],inactive
same,outcome,[2],inactive
CCOc1ccc(CNC(=S)NCc2ccc(OCC)cc2)cc1,outcome,[1],inactive
same,outcome,[2],inactive
COC(=O)C1=C(C)N(Cc2ccc(Cl)cc2)C(=S)NC1c1ccc(Br)cc1 (stereo unspecified),outcome,[1],inactive
same,outcome,[2],inactive
COc1ccccc1C#Cc1ccc2c(c1)O[C@H](CN(C)C(C)=O)[C@H](C)CN([C@@H](C)CO)S2(=O)=O,outcome,[1],inactive
same,outcome,[2],inactive
Cc1c(C(=O)NC(=S)Nc2ccccc2N2CCCC2)cccc1[N+](=O)[O-],outcome,[1],inactive
same,outcome,[2],inactive
Cc1ccc(NC(=S)N(CCCN2CCOCC2)Cc2ccccn2)cc1,outcome,[3],inactive
same,outcome,[4],inactive
same,outcome,[5],inactive
same,outcome,[6],inactive
COC(=O)C1=C(C)N(Cc2ccc(F)cc2)C(=S)NC1c1cccc(Cl)c1 (stereo unspecified),outcome,[1],inactive
same,outcome,[2],inactive
COc1ccc(C2Nc3ccccc3C(=O)N2c2ccc(F)cc2)cc1CSc1ccccn1 (stereo unspecified),outcome,[3],inactive
same,outcome,[4],inactive
CCCCCCCCC(=O)NCCOc1ccccc1,outcome,[3],inactive
same,outcome,[4],inactive
same,outcome,[5],inactive
same,outcome,[6],inactive
same,outcome,[7],inactive
O=[N+]([O-])c1cccnc1S(=O)(=O)c1ccccc1,"activity change, negative = inhibition",[3],-21.1% [at 8 µM]
O=C(c1ccc2c(c1)OCO2)N1CCN(c2ccc(C(F)(F)F)cn2)CC1,outcome,[3],inactive
same,outcome,[4],inactive
same,outcome,[5],inactive
same,outcome,[6],inactive
same,outcome,[7],inactive
COC(=O)CN1C(=S)N(C)C(=O)C1CC(=O)Nc1ccccc1 (stereo unspecified),outcome,[3],inactive
same,outcome,[4],inactive
same,outcome,[5],inactive
same,outcome,[6],inactive
same,outcome,[7],inactive
O=C(O)CCCNC(=O)C(c1ccccc1)c1ccccc1,outcome,[3],inactive
same,outcome,[4],inactive
same,outcome,[5],inactive
same,outcome,[6],inactive
same,outcome,[7],inactive
